Calls of active or inactive are those of the source.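 The calls were made as follows: active = fitted half-maximal concentration AC50 at or below ten times the highest valid tested dose, with signal falling as DNA is displaced (actives reach about 34 µM in these data); inconclusive = flat fit at moderate signal loss, or poor fit quality; inactive = the rest, including signal rising instead of falling.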

The nature of the experiment: acridine orange-DNA binding displacement – biochemical, fluorescence polarization, cherry-picked samples, set 2, artefact control for KSHV LANA DNA-binding inhibitor project, dose response (AID 504727). The conditions noted are these: series mostly up to 35 µM.
Consider `COc1ccc(N(CC(=O)NCc2ccc3c(c2)OCO3)C(=O)c2csnn2)cc1`, for which the AC50 entry was “inactive”.

As to `CC(=O)Nc1ccc(S(=O)(=O)Nc2nc3ccccc3nc2Nc2ccc(C(=O)O)c(O)c2)cc1`, the AC50 result was “inactive”.

Take `COc1ccc(OC2CCN(S(=O)(=O)c3ccc(OC)cc3)CC2)cc1`: the AC50 result is “inactive”.

Regarding `COc1ccc(N=Nc2nc3ccc(Br)cc3n2C)cc1`, the AC50 result was “inactive”.

Turning to `Clc1ccc(-c2nnc3sc(-c4ccc(Br)o4)nn23)cc1`, the AC50 entry is “inactive”.

In the case of `CCOc1ccc(-n2c(Cc3cc(=O)[nH]c(=O)[nH]3)nnc2SCc2cccnc2)cc1`, the AC50 result is “inactive”.

Take `NC(=S)N/N=C/c1ccc(-c2ccc([N+](=O)[O-])cc2)o1`: the AC50 result is “inactive”.

Take `Brc1ccc(-c2noc(COc3ccc4c(c3)CCC4)n2)o1`: the AC50 entry was “inactive”.

For the compound `CCCOc1ccc(C=Nc2ccc(OC)c(S(=O)(=O)N3CCOCC3)c2)c(O)c1`, the AC50 result was “inactive”.

With `Cn1c(=O)c2c(nc(N/N=C/c3ccc(OC(=O)c4ccco4)cc3)n2Cc2ccc(F)cc2)n(C)c1=O`, the AC50 result is “inactive”.

For `CN(C)c1ccc(/C=C/C(=O)c2ccc(O)cc2)cc1[N+](=O)[O-]`, the AC50 entry was “inactive”.

Consider `COc1ccc(C2c3ccc(O)cc3Oc3ncn(CCCO)c(=N)c32)cc1OC` (centres undefined), for which the AC50 result was “inactive”.

Turning to `Cc1ccc2cccc(OCC(=O)NCCC3=CCCCC3)c2n1`, the AC50 result was “inactive”.

On to `O=C(O)Cc1ccc(N=Nc2c(O)c(C(=O)O)cc3ccccc23)cc1`, for which the AC50 result was “inactive”.

For `O=c1cc2c(=O)oc3cc(O)c(O)oc3c2c(O)c1O`, the AC50 entry was “inactive”.

Turning to `O=C(CCCN1C(=O)/C(=C\c2ccco2)SC1=S)Nc1ccc(O)cc1C(=O)O`, the AC50 result is “inactive”.

For `CC(C)C(=O)N1CCN(c2ccccc2NC(=S)NC(=O)c2ccco2)CC1`, the AC50 entry was “inactive”.

As to `Cc1noc(C)c1CSCC(=O)Nc1nc2c(F)cc(F)cc2s1`, the AC50 entry was “inactive”.

Turning to `Cc1cccc(C)c1NC(=O)CSc1nnc(-c2ccco2)c(-c2ccco2)n1`, the AC50 entry was “inactive”.

With `COc1ccc(C2C(C(=O)c3cccs3)=C(O)C(=O)N2c2nnc(C)s2)cc1OC` (centres undefined), the half-maximal activity concentration (AC50) was 21.6 µM (active).

Take `COc1ccc(Br)cc1CNC(=O)CCCc1cn(C)c2ccccc12`: the AC50 entry is “inactive”.

As for `O=C(NCc1cccnc1)C(=O)C1C(=O)Nc2ccccc21` (centres undefined), the AC50 entry is “inactive”.

With `O=C(c1ccccc1)c1ccc(O)cc1O`, the AC50 was 7.3 µM (active).

For the compound `Cc1ccc(OCC(=O)O/N=C(\N)Cc2ccc([N+](=O)[O-])cc2)cc1C`, the AC50 entry is “inactive”.

Take `CCn1c(SCc2nc3sc(C(=O)O)c(C)c3c(=O)[nH]2)nc2ccccc21`: the AC50 result is “inactive”.

Take `CCNc1nc(NC(C)C)nc(NS(=O)(=O)c2ccc(N)cc2)n1`: the AC50 entry is “inactive”.

Take `O=C(Cn1c2ccccc2c2nc3n(c(=O)c21)CCS3)Nc1ccccc1C(F)(F)F`: the AC50 result was “inactive”.

With `CS(=O)(=O)c1cccc(C(=O)Oc2ccccc2)c1`, the AC50 result was “inactive”.

Take `CCn1c(CN2CCCCC2)nc2cc(S(=O)(=O)N3CCCCC3)ccc21`: the AC50 result was “inactive”.

For `CSc1n[nH]c(=O)n1-c1cccc(Cl)c1`, the AC50 entry was “inactive”.

As to `Cc1ccc(C)c(OCC(=O)N(Cc2nnc(-c3ccccc3Cl)o2)C2CC2)c1`, the AC50 result is “inactive”.

For the compound `O=C(O)c1ccc2c(c1)[C@@H]1C=CC[C@@H]1[C@H](c1ccccn1)N2`, the AC50 entry was “inactive”.

For the compound `COc1ccc(NS(=O)(=O)c2ccc(C)c(C(=O)N(C)Cc3ccc(OC)cc3OC)c2)cc1`, the AC50 result is “inactive”.

For `O=C(Nc1ccc(Br)cn1)c1cccc2ccccc12`, the AC50 entry is “inactive”.

On to `Cc1cc2nc(SCCN3CCOCC3)[nH]c2cc1C`, for which the AC50 result was “inactive”.

For the compound `Cn1c(=O)c(NCCc2ccccc2)c2c3c(cccc31)C(=O)c1ccccc1-2`, the concentration at half-maximal activity (AC50) was 1.14 µM (active).

As for `CCCCNc1c2c3c(cccc3n(C)c1=O)C(=O)c1ccccc1-2`, the concentration at half-maximal activity (AC50) is 2.25 µM (active).

With `Cc1c(C#N)c(=O)c(-[n+]2ccccc2)c([S-])n1-c1ccc(Cl)cc1`, the AC50 result was “inactive”.

As for `N=c1ccn(Cc2ccc(Cl)cc2)cc1`, the AC50 result was “inactive”.

Source of the values: PubChem BioAssay AID504727 (Broad Institute, 2011).
